Potency and activation (H2AX phosphorylation) data for 30 molecules are collected here from PubChem BioAssay (Tox21).

Results filed as inconclusive are left out. A call without a number means that no potency is given here. Activity calls are given as the source filed them. Calls follow the shape of the dose curve; as a rule, active = well fitted activation curve with a large enough effect in the signal ratio in the repeat runs (not every such curve was filed as active); inconclusive = weak or mixed curves; inactive = flat fitted curve, though single readings scatter; the % refers to the signal ratio. Where a SMILES comes first, the peptide text is derived from it. [ ]: non-standard residue; d: D form. pGlu = O=C1CC[C@@H](C(=O)O)N1

A short description of this assay: qHTS assay to identify small molecule agonists of H2AX (AID 1224845). As to conditions: CHO-K1 phospho-H2AX Ser139 HTRF, 3 h; series mostly up to 154 µM. The gist of the method: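 Wild-type CHO-K1 cells plated overnight, then exposed 3 hr at 37C to compounds at 15 concentrations (0.76% DMSO). Lysed, then HTRF anti-pH2AX(S139)-cryptate/anti-H2AX-d2 detection after 24 hr at room temperature; emissions 665 and 620 nm.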
For orientation: In qHTS, concentration-response curves come from the screen itself.
With `CCCCCCC#CC(=O)OC`, the Potency entry was “inactive”.
With `O=C(O)CCSCCC(=O)O`, the Potency entry is “inactive”.
For `O=Cc1cccc(Br)c1`, the Potency entry was “inactive”.
With `Cc1ccc(C(=O)c2ccc(CC(=O)O)n2C)cc1`, the Potency result is “inactive”.
Same read-out and setting: under `CCN(C=O)CC` stands “inactive”.
Regarding `COc1ccc2cc1Oc1cc3c(cc1OC)CC[N+](C)(C)[C@H]3Cc1ccc(cc1)Oc1c(OC)c(OC)cc3c1[C@@H](C2)[N+](C)(C)CC3`, the Potency result was “inactive”.
Same read-out and setting: the same measure for `Cc1ccc(C(=O)c2ccccc2)cc1`: “inactive”.
On to `CC(C)C[C@@H](N)C(=O)O`, for which the activation (H2AX phosphorylation) is -1.49% [at 31.6 µM] (inactive).
For `O=C(O)CC(C(=O)O)S(=O)(=O)O` (stereo not given), the Potency result was “inactive”.
The same measure, in the same setting: the same measure for `CC(CC=O)CC(C)(C)C` (stereo not given): “inactive”; for `NC(CCC(=O)O)C(=O)O` (stereo not given): “inactive”; for `Clc1cc(Cl)cc(Cl)c1`: “inactive”.
On the same count and under the same terms, the same measure for `CO/N=C(\C(=O)N[C@@H]1C(=O)N2C(C(=O)O)=C(CSc3nc(=O)c(O)nn3C)CS[C@H]12)c1csc(N)n1`: “inactive”; for `CCNC(=O)[C@@H]1CCCN1C(=O)[C@H](CCCN=C(N)N)NC(=O)[C@H](CC(C)C)NC(=O)CNC(=O)[C@H](Cc1ccc(O)cc1)NC(=O)[C@H](CO)NC(=O)[C@H](Cc1c[nH]c2ccccc12)NC(=O)[C@H](Cc1cnc[nH]1)NC(=O)[C@@H]1CCC(=O)N1` ([pGlu]HWSYGLRP-NHEt): “inactive”; for `CCCO[Si](OCCC)(OCCC)OCCC`: “inactive”.
Still for that read-out and setting: under `CCCCCCCCCCCCSC` stands “inactive”; under `CC(C#N)(CCC(=O)O)N=NC(C)(C#N)CCC(=O)O` (stereo not given), “inactive”; under `NCCCC[C@H](N[C@@H](CCc1ccccc1)C(=O)O)C(=O)N1CCC[C@H]1C(=O)O`, “inactive”.
For `CC(=O)Nc1ccc(OCC(O)CNC(C)C)cc1` (stereo not given), the Potency result was “inactive”.
On the same count and under the same terms, under `CCCCOCCOC(=O)CCCCCCCCC(=O)OCCOCCCC` stands “inactive”; under `CCCOC(=O)CC`, “inactive”; under `COc1cc(C)nc(-n2nc(C)cc2OC)n1`, “inactive”.
On the same count and under the same terms, under `O=[N+]([O-])c1ccc(/C=N\O)o1` stands “inactive”; under `O=S(=O)(O)c1cccc2c(S(=O)(=O)O)cccc12`, “inactive”; under `CCCCCC(=O)OCCc1ccccc1`, “inactive”.
Still for that read-out and setting: under `COc1ccccc1OCC1CNC(=O)O1` (stereo not given) stands “inactive”; under `CCCCCC(C)N` (stereo not given), “inactive”; under `COC(=O)C1=C(C)NC(C)=C(C(=O)OC(C)C)C1c1cccc2nonc12` (stereo not given), “inactive”.
In the case of `CCC(C(=O)NC(=O)NC(C)=O)c1ccccc1` (stereo not given), the Potency entry was “inactive”.
Consider `CC[C@H]1OC(=O)[C@H](C)[C@@H](O[C@H]2C[C@@](C)(OC)[C@@H](O)[C@H](C)O2)[C@H](C)[C@@H](O[C@@H]2O[C@H](C)C[C@H](N(C)C)[C@H]2O)[C@](C)(OC)C[C@@H](C)C(=O)[C@H](C)[C@@H](O)[C@]1(C)O`, for which the Potency entry was “inactive”.
